Vif-APOBEC3F blk: qHTS for Inhibitors of Vif-A3F Interactions: qHTS. AID 602313, 2012. Potency, µM (titrated, usually from 46.1 µM). 390,000 tested, 0.2% active. HeLa A3F-eYFP + Vif (tagged APOBEC3F with the HIV-1 protein that degrades it), YFP fluorescence increase; note: nearly all actives have a fitted effect of over 65% in size
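HeLa cells stably expressing A3F-eYFP plus Vif, plated and incubated overnight at 37 deg C, then exposed to compounds overnight at 37 deg C. Blocked degradation read as raised yellow fluorescence (Ex 488/Em 500-530).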
ALOX12 inh: Primary qHTS assay for inhibitors of human arachidonate 12S-lipoxygenase (ALOX12): Round 2; Potency, µM (top dose mostly 108 µM), usual class: inhibitors; Polyunsaturated fatty acid lipoxygenase ALOX12 (Homo sapiens), P18054; purified 12hLO, xylenol orange hydroperoxide absorbance; 580,000 tested, 1.1% active; AID 1671190, 2021
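Purified human 12hLO (150 nM final) in 25 mM Hepes, 0.01% Triton X-100, pH 7.0 was preincubated 15 min at room temperature with compound. Then 40 uM arachidonic acid was added, 30 min. Hydroperoxide was read by Fe-XO absorbance ratio 573/405 nm.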
PTAP TSG101 blk: qHTS Assay for Iinhibitors of HIV-1 Budding by Blocking the Interaction of PTAP/TSG101 | Potency, µM (highest dose often 115 µM), usual class: inhibitors | Fluorescence polarization, FITC-PTAP peptide / Tsg101 binding | 340,000 tested, under 10 active; active = well fitted inhibition curve with a large enough effect in the main read-out, with a control signal flat, not every such curve was filed as active; inconclusive = small, poorly fitted or top-dose-only effect, or effect the other way, or a change in a side signal; inactive = no such curve, though single readings can be large or run the other way
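Fluorescence polarization binding of Tsg101 binding domain (10 uM final) to FITC-labeled PTAP peptide (50 nM final) in HEPES pH 7.5 buffer with NaCl, Tween 20, EDTA, TCEP. Compounds added before peptide; binding 20 min at RT.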
S-ASM inh: Inhibitors of Secretory Acid Sphingomyelinase (S-ASM): qHTS. placental ASM, HMU-PC fluorogenic substrate, 60 min. Potency, µM (highest dose often 57.5 µM), most hits filed as inhibitors. 340,000 tested, 0.006% active. AID 504937, 2011
Target sequence (P17405 47-631 limits assumed): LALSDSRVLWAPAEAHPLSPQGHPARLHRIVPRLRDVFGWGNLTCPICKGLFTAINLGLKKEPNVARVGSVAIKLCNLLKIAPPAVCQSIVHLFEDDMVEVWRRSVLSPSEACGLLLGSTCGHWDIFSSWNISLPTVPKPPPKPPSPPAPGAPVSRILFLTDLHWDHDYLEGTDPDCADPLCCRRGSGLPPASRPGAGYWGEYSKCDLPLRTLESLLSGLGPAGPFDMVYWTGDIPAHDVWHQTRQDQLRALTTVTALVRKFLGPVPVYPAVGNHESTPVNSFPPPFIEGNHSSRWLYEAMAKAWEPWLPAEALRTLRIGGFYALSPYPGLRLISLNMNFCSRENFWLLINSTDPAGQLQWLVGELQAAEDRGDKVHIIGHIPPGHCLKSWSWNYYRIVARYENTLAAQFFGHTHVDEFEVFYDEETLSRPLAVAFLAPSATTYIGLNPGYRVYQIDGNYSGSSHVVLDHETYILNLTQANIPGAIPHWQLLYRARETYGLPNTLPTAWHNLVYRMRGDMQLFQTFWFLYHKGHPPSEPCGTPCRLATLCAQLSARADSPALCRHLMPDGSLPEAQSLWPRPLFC
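Fluorescence read-out (Ex 386 nm, Em 447 nm) after stopping the reaction at pH 10. Enzyme: ASM from human placenta; substrate HMU-PC0, 9 uM final; 60 min, 37 °C. Compound preincubation 10 min, ambient temperature.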
Vif-A3G inh: qHTS for Inhibitors of Vif-A3G Interactions: qHTS | AID 602310, 2012 | Potency, µM (doses to about 46.1 µM), most hits filed as inhibitors | DNA dC->dU-editing enzyme APOBEC-3G (Homo sapiens), Q9HC16 | 410,000 tested, 0.076% active | HeLa A3G-eYFP + Vif (tagged APOBEC3G with the HIV-1 protein that degrades it), YFP fluorescence, overnight; note: nearly all actives have a fitted effect of over 60% in size
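Read-out is eYFP fluorescence (Ex 488/Em 500-530) from Vif-expressing HeLa A3G-eYFP cells; more signal means A3G escaped Vif-mediated degradation. Cells plated overnight, compound pinned in, incubated overnight at 37 deg C.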
Akt phos inh: HTS Assay for Inhibitors of Akt Phophorylation: Primary Screen; activity change, % for hits at 50 µM; 360,000 tested, 0.32% active; AID 651550, 2012; Neuro2A IGF-stimulated pAkt S473 HTRF, 20 min; stronger effect = lower value; in the data active = activity change below about -80%; inconclusive = mostly about -51% to -80%
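Neuro2A cells (4,500/well, DMEM with 0.5% FBS) were treated with compound at a single 50 µM final concentration, stimulated with 6 nM IGF for 20 min at 37 °C, and lysed. Phospho-Akt Ser473 was read by HTRF as 665/615 ratio ×10^4.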
A number is an active result; – = inactive; ? = inconclusive; · = not tested or not shown. Compounds with a hit are over-represented: about 1.4% of the library has one in this group of screens. Unless noted, calls come from the whole dose curve; as a rule, active = well fitted curve in the direction sought with a large enough effect; inconclusive = small, poorly fitted or top-dose-only effect, or another doubt; inactive = no such curve, though single readings can be large; an effect the other way counts as inactive or inconclusive.

SMILES | Vif-APOBEC3F blk | ALOX12 inh | PTAP TSG101 blk | S-ASM inh | Vif-A3G inh | Akt phos inh
O=C(O)CN1C(=O)/C(=C/c2ccc(N3CCCCC3)o2)SC1=S | – | ? | – | – | – | –
Nc1nc(Nc2ccc(F)cc2)nc(-c2cc3ccccc3o2)n1 | · | – | · | · | · | ·
COc1ccc(CNC(=O)CC[C@]23CC[C@](C)(O)C[C@H]2C(C)(C)C[C@@H]3NCc2ccccn2)cc1 | · | – | · | · | · | ·
CC1=C(C(=O)OCc2ccccc2)C(/C=C/c2ccccc2)NC(=S)N1 (stereo unspecified) | – | 18µM | – | – | – | –
COc1ccc(-c2nnc3ccc(SCC(=O)N4CCOCC4)nn23)cc1 | – | – | – | – | – | –
CCCNC(=O)CN1CCN(c2ncc(NC(=O)c3ccc(Cl)cc3)cc2C(=O)O)CC1 | – | – | · | · | – | ·
Cc1cc(C)c(C(=O)COC(=O)c2ccc(C=O)cc2)c(C)c1 | · | – | · | · | · | ·
S=c1[nH]c(-c2cccc(Cl)c2)cs1 | · | 8.9µM | · | · | · | ·
COc1ccc(S(=O)(=O)c2cn(CC(=O)Nc3cccc(Cl)c3)c3ccc(C)cc3c2=O)cc1 | · | – | · | · | · | ·
O=C(O)Cc1ccc(S(=O)(=O)Cc2ccccc2)cc1 | · | 1µM | · | · | · | ·
CCOc1cc(/C=C(\C#N)C(=O)Nc2cccc(C(=O)O)c2)cc(Br)c1OC(=O)c1ccc(OC)cc1 | ? | 44.7µM | – | ? | ? | –
COc1cc(C2CC(=O)N3CN(c4cccc(C)c4)CSC3=C2C#N)ccc1O (stereo unspecified) | · | 2µM | · | · | · | ·
Cc1ccc(N2C(=O)[C@@H]3[C@H](C2=O)[C@H]2C=C(C(=O)c4ccccc4)C=CN2[C@@H]3C(=O)c2ccc(Cl)cc2)cc1 | 11µM | – | – | – | – | –
Cc1cc(Br)cn2c(Cc3ccsc3)c(C(C)(C)C)nc12 | · | 35µM | · | · | – | –
COc1ccc(CNc2ccnc(-c3cccc(C#N)c3)n2)c(OC)c1 | · | – | · | · | · | ·
CC1CCC(COC(=O)C[N+]2(C)CCCCC2)C(C)C1 (stereo unspecified) | · | 22µM | · | · | · | ·
COc1cccc(S(=O)(=O)N2C[C@@H](Oc3ccccc3)C[C@@H]2C(=O)N2CCOCC2)c1 | · | – | · | · | · | ·
COc1ccc(S(=O)(=O)Oc2ccc3ccccc3c2)cc1 | – | – | – | – | ? | –
Cc1nn(-c2ccccc2)c(C)c1/C=N/n1cnnc1 | – | – | – | – | – | –
O=C(OCC(=O)N1CCCCCC1)c1cnc2ccccc2n1 | · | – | · | · | · | ·
Cc1ccc(N=c2ssnc2Cl)cc1 | · | 1.58µM | – | – | – | –
S=c1[nH]c(-c2ccc(Cl)cc2Cl)cs1 | · | 13µM | · | · | · | ·
Nc1ccc(N2CCCCC2)c(S(=O)(=O)Nc2ccccc2Cl)c1 | – | ? | – | – | – | –
O=c1[nH]c(=S)[nH]c2scc(-c3ccc(Br)cc3)c12 | – | ? | – | – | – | –
O=[N+]([O-])c1ccc(N2CCN(Cc3ccccc3)CC2)s1 | ? | – | – | – | – | –
SMILES | Vif-APOBEC3F blk | ALOX12 inh | PTAP TSG101 blk | S-ASM inh | Vif-A3G inh | Akt phos inh
CCOc1ccc(OCC(=O)Nc2ccc3oc(C)nc3c2)cc1 | · | – | · | · | · | ·
COc1ccc(F)cc1C(=O)/C=C/c1ccc(SC)cc1 | · | – | · | · | · | ·
c1cncc(-c2nc(NCc3cccs3)c3ccccc3n2)c1 | 18µM | – | – | – | – | –
CC(C)(C)c1ccc(-c2nc(C3CC(=O)N(c4ccc(F)cc4)C3)no2)cc1 (stereo unspecified) | · | – | · | · | · | ·
O=C(NNC(=O)C12CC3CC(CC(C3)C1)C2)c1cccc(O)c1 | – | – | – | – | – | –
CN1C(=O)c2cccc3c(S(=O)(=O)N(C)C)ccc1c23 | – | – | – | – | – | –
CC(c1ccc(F)c(F)c1)N(C)CCS(=O)(=O)CCC(N)=O (stereo unspecified) | · | – | · | · | · | ·
Cc1ccc(NC(=O)COc2ccc(/C=C3/SC(=Nc4ccccc4)N(Cc4cccnc4)C3=O)cc2)cc1 | – | – | – | – | – | -106%
